# PubChem BioAssay (NCATS)
# Several values for one entry are separate records, joined by “and”; a condition that tells them apart may be missing. Identical values can stand only once. Inconclusive results are not listed. A call without a number means that no potency is given here. Values without a mark were called inactive. Activity calls are given as the source filed them. Unless noted, calls come from the whole dose curve.
# How the values were obtained:
# [1] = target: Estrogen receptor (Homo sapiens) (UniProt P03372); experiment: qHTS assay for small molecule antagonists of estrogen receptor alpha signaling (AID 588513; active = well fitted curve in the direction sought with a large enough effect in the signal ratio, with a control signal flat, not every such curve was filed as active; the % refers to the signal ratio)
# Method in brief: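 Antagonist-mode qHTS in ER-alpha-UAS-bla HEK 293 cells: compound titration, 0.5nM estradiol for 18 h, CCF4 fluorescence, Hill-derived IC50.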
# [2] = target: Bile acid receptor (Homo sapiens) (UniProt Q96RI1); experiment: qHTS assay for small molecule antagonists of farnesoid X receptor signaling (AID 588526)
# Method in brief: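 Concentration-response titrations were fitted to the Hill equation for half-maximal inhibition and maximal response, with data normalised to 50 uM chenodeoxycholic acid and DMSO control wells. Cells: FXR-UAS-bla HEK293T, dialyzed FBS.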
# [3] = target: Peroxisome proliferator-activated receptor gamma (Homo sapiens) (UniProt P37231); experiment: qHTS assay for small molecule agonists of peroxisome proliferator-activated receptor gamma signaling (AID 588536; active = well fitted curve in the direction sought with a large enough effect in the signal ratio, with a control signal flat, not every such curve was filed as active; the % refers to the signal ratio)
# Method in brief: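 Test agents, titrated, stimulated HEK293 UAS-bla cells overnight (16 h, 37 C). Substrate CCF4 was then added for two hours at room temperature before fluorescence reading.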
# [4] = qHTS assay for small molecule agonists of the antioxidant response element (ARE) signaling pathway (AID 651741; active = well fitted activation curve with a large enough effect in the signal ratio; the % refers to the signal ratio; note: potency is the fitted concentration of half-maximal effect)
# Method in brief: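 ARE-bla HepG2 cells (beta-lactamase reporter under ARE control) were plated at 2,000 cells/well, preincubated 5 h at 37 C/5% CO2, then treated with DMSO-dissolved compounds for 16 h at 37 C; LiveBLAzer B/G FRET substrate added, fluorescence read after 2 h at room temperature.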
# [5] = target: Glucocorticoid receptor (Homo sapiens) (UniProt P04150); experiment: qHTS assay for small molecule agonists of glucocorticoid receptor signaling (AID 588532; active = well fitted curve in the direction sought with a large enough effect in the signal ratio, with a control signal flat; the % refers to the signal ratio); conditions: HeLa MMTV-bla, beta-lactamase ratio, agonist, 18 h; active compounds read high; percent of dexamethasone control, DMSO zero
# Method in brief: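 MMTV-bla HeLa, beta-lactamase reporter; medium with 1% charcoal/dextran-stripped FBS; cpds up to 92 uM, 18 h, 37 C; CCF4 readout 460/530 nm; Hill fit → EC50, efficacy vs 0.1 uM dexamethasone = 100%.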
# [6] = target: Glucocorticoid receptor (Homo sapiens) (UniProt P04150); experiment: qHTS assay for small molecule antagonists of glucocorticoid receptor signaling (AID 588533; active = well fitted inhibition curve with a large enough effect in the signal ratio, with a control signal flat, not every such curve was filed as active; the % refers to the signal ratio;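 note: cells stimulated with 2 nM dexamethasone as agonist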)
# Method in brief: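 Antagonist-mode qHTS: compound titrations added to GRE-bla HeLa cells, then dexamethasone 2 nM final; 18 h, 37 C. CCF4 FRET fluorescence normalized to dexamethasone and DMSO; IC50 from Hill fit.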
# [7] = target: Peroxisome proliferator-activated receptor gamma (Homo sapiens) (UniProt P37231); experiment: qHTS assay for small molecule antagonists of peroxisome proliferator-activated receptor gamma signaling (AID 588537; active = well fitted inhibition curve with a large enough effect in the signal ratio, with a control signal flat, not every such curve was filed as active; the % refers to the signal ratio;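 note: reporter cells co-stimulated with 50 nM rosiglitazone agonist during compound treatment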)
# Method in brief: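 PPAR-gamma-UAS-bla HEK293 cells (3000/well, 1% charcoal/dextran-stripped FBS) were preincubated 6-6.5 h at 37 C, given titrated compounds, then stimulated with 50 nM rosiglitazone for 16 h. Beta-lactamase activity was read with CCF4 dye; IC50 came from Hill fits.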
# [8] = target: Estrogen receptor (Homo sapiens) (UniProt P03372); experiment: qHTS assay for small molecule agonists of estrogen receptor alpha signaling (AID 588514); note: nearly all actives have a fitted effect of over 70% in size; note: potency is the fitted concentration of half-maximal effect
# Method in brief: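 Reporter-gene assay. […] controls beta-lactamase in HEK 293 GripTite cells; after 18 hrs with compound, CCF4 substrate is added for 2 hrs and fluorescence is read.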
# [9] = target: Androgen receptor (Homo sapiens) (UniProt P10275); experiment: qHTS assay for small molecule agonists of androgen receptor signaling (AID 588515; active = well fitted curve in the direction sought with a large enough effect in the signal ratio, with a control signal flat; the % refers to the signal ratio); conditions: AR-UAS-bla HEK293, beta-lactamase ratio, agonist 16 h; activation: active compounds read high
# Method in brief: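 EC50 and efficacy came from Hill fits of titrations (up to 92 uM) normalized to 30 nM R1881 as 100% and DMSO as 0%. Compound exposure was 16 h at 37 C on AR-UAS-bla HEK293 cells, with a 405/460/530 nm CCF4 fluorescence read.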
# [10] = target: Androgen receptor (Homo sapiens) (UniProt P10275); experiment: qHTS assay for small molecule antagonists of androgen receptor signaling (AID 588516; active = well fitted curve in the direction sought with a large enough effect in the signal ratio, with a control signal flat, not every such curve was filed as active; the % refers to the signal ratio)
# Method in brief: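 Compounds tested in titration against 10 nM R1881 in AR-responsive bla reporter HEK 293 cells; CCF4 fluorescence (460/530 nm) after 16 h exposure gave IC50 and efficacy.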
# Sequence of Glucocorticoid receptor (Homo sapiens) (P04150 whole entry, looked up): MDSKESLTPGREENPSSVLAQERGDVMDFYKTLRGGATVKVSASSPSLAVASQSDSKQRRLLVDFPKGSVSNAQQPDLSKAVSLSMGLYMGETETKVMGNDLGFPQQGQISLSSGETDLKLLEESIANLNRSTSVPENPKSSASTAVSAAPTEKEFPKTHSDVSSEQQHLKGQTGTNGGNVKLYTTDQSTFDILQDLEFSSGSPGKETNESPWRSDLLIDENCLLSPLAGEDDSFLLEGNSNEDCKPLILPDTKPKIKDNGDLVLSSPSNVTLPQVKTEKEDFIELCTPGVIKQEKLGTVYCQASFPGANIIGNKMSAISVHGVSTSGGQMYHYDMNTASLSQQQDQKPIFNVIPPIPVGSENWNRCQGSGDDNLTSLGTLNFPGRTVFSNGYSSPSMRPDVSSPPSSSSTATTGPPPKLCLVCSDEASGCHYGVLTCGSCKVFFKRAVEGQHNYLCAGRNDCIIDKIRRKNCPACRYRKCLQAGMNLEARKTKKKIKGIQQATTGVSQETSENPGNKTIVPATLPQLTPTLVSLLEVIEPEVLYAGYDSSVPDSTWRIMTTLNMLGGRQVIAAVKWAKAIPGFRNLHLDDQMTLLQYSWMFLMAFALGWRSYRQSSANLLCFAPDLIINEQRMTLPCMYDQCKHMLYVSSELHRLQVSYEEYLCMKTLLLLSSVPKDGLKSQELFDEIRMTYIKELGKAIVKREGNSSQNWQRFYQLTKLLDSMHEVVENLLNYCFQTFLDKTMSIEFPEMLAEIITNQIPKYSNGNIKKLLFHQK
# Sequence of Androgen receptor (Homo sapiens) (P10275 whole entry, looked up): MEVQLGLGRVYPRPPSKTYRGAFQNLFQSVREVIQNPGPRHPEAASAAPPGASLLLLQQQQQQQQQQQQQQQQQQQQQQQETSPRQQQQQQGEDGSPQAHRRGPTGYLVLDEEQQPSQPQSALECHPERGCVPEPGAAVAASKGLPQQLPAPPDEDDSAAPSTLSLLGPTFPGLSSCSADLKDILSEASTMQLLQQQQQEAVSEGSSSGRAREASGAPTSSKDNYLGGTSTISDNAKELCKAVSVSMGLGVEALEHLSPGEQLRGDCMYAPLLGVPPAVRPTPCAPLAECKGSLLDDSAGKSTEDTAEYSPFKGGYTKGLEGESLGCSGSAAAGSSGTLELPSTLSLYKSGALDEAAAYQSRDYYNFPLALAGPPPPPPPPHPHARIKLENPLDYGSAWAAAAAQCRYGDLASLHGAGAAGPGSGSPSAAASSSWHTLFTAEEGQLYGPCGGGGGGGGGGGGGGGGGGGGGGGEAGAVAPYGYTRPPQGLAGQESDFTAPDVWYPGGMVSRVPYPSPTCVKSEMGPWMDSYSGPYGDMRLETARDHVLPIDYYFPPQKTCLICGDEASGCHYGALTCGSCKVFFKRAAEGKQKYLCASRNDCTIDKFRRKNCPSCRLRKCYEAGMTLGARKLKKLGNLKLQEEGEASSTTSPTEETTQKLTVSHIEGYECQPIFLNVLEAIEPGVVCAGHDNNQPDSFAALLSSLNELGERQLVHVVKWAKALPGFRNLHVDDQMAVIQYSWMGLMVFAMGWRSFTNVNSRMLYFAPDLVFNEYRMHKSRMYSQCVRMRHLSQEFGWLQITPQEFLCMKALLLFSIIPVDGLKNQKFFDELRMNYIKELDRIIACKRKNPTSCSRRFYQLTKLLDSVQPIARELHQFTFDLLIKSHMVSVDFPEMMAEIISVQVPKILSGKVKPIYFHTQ
# Sequence of Bile acid receptor (Homo sapiens) (Q96RI1 whole entry, looked up): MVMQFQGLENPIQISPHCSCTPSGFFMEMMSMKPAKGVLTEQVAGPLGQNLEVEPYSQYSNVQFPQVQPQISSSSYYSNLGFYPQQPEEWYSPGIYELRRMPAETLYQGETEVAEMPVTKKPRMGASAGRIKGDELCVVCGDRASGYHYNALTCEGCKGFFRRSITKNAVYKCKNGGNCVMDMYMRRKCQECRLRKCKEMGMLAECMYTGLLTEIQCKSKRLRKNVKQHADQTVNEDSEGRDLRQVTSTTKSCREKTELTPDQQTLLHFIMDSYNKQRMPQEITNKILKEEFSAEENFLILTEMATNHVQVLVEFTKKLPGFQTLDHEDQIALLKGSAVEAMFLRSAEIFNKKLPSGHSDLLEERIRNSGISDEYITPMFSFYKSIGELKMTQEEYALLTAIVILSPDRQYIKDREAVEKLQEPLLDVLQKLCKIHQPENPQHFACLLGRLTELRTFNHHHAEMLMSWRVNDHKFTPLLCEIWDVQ
# Sequence of Estrogen receptor (Homo sapiens) (P03372 whole entry, looked up): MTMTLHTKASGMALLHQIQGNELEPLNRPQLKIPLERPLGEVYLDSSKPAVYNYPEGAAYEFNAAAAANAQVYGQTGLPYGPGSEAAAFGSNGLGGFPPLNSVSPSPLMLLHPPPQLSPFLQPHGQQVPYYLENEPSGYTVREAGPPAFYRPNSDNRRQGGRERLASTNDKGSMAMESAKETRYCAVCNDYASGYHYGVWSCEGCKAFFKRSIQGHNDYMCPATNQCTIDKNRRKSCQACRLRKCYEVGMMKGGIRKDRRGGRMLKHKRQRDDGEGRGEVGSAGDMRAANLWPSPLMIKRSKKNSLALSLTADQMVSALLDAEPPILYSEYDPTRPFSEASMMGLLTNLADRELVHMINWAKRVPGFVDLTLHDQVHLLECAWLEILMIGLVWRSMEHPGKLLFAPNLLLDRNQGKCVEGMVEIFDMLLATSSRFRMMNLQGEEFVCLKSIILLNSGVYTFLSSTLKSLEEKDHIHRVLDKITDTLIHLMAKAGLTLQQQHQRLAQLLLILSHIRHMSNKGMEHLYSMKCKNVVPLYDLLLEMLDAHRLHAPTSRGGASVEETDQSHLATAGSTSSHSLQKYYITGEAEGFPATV
# Sequence of Peroxisome proliferator-activated receptor gamma (Homo sapiens) (P37231 whole entry, looked up): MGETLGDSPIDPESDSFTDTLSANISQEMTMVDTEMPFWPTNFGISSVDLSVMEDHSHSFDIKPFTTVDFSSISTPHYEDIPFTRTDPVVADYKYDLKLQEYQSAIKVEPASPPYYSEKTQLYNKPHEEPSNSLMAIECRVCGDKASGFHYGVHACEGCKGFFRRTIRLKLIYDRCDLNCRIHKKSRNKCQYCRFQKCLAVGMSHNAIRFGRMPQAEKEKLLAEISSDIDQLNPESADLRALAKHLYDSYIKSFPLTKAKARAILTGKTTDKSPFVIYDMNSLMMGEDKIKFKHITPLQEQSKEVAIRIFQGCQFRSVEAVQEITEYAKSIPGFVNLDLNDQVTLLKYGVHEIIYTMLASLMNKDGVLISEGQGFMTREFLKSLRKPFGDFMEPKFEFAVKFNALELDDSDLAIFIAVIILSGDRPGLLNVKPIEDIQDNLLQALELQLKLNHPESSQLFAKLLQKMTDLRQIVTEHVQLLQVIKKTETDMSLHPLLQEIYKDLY
smiles,measurement,setting,value
Oc1ccc2ccccc2c1N=Nc1ccccc1,Potency,[1],inactive
same,Potency,[2],inactive
same,outcome,[3],inactive
same,Potency,[4],3.06 µM (active)
O=C(O)c1cccc(C(=O)O)c1,Potency,[1],inactive
same,activation,[5],-2.7%
same,Potency,[6],inactive
same,outcome,[3],inactive
same,Potency,[7],inactive
same,Potency,[4],inactive
CCCCCc1ccc(N)cc1,Potency,[1],inactive
same,outcome,[3],inactive
same,Potency,[7],inactive
CCOC(=O)c1ccccc1C,Potency,[1],inactive
same,activation,[5],10.9%
same,Potency,[6],inactive
same,outcome,[3],inactive
same,Potency,[7],inactive
same,Potency,[4],inactive
COc1ccc(OC)c(OC)c1,Potency,[1],inactive
same,Potency,[2],inactive
same,activation,[5],0.211%
same,outcome,[3],inactive
same,Potency,[4],inactive
Cn1sccc1=O,Potency,[1],inactive
same,Potency,[2],inactive
same,activation,[5],2.87%
same,Potency,[6],inactive
C=C(C)C(=O)OCCC[Si](OC)(OC)OC,Potency,[1],inactive
same,Potency,[6],inactive
same,outcome,[3],inactive
same,Potency,[4],inactive
CCOC(=O)CCCCCCCCC(=O)OCC,Potency,[1],inactive
same,Potency,[8],inactive
same,outcome,[3],inactive
same,Potency,[4],inactive
c1ccc2cc3c(ccc4ccccc43)cc2c1,Potency,[1],inactive
same,Potency,[2],inactive
same,Potency,[7],inactive
C#CCOC(=O)[C@@H](C)Oc1ccc(Oc2ncc(Cl)cc2F)cc1,Potency,[8],inactive
same,Potency,[2],inactive
same,outcome,[3],inactive
same,Potency,[7],inactive
CO[Si](OC)(OC)c1ccccc1,Potency,[8],inactive
same,activation,[5],-5.49%
same,Potency,[6],inactive
same,outcome,[3],inactive
same,Potency,[7],inactive
COc1nc(C)nc(NC(=O)NS(=O)(=O)c2ccccc2OCCCl)n1,Potency,[8],inactive
same,Potency,[2],inactive
same,Potency,[6],inactive
same,outcome,[3],inactive
Cl[Si](Cl)(Cl)c1ccccc1,Potency,[8],inactive
same,activation,[9],7.73%
same,Potency,[2],inactive
same,activation,[5],5.43%
C=C(C)C(=O)OCCCCCCCCCCCC,Potency,[8],inactive
same,activation,[5],-1.63%
same,Potency,[6],inactive
same,outcome,[3],inactive
CC(=O)Nc1ccc(N=Nc2cc(C)ccc2O)cc1,Potency,[8],inactive
same,activation,[9],-4.42%
same,outcome,[10],inactive
same,Potency,[6],inactive
same,Potency,[4],17.2 µM (active)
CCOC(=O)C(C)Oc1ccc(Oc2cnc3cc(Cl)ccc3n2)cc1 (stereo not given),Potency,[8],inactive
same,activation,[5],-6.64%
same,outcome,[3],inactive
same,Potency,[7],inactive
CCCCOCC(C)O (stereo not given),Potency,[8],inactive
same,activation,[5],-3.25%
same,Potency,[6],inactive
same,outcome,[3],inactive
same,Potency,[7],inactive
CC(=O)CC(=O)Nc1ccccc1C,Potency,[8],inactive
same,activation,[5],2.41%
same,Potency,[6],inactive
same,outcome,[3],inactive
CCCCCCCC(=O)Oc1c(Br)cc(C#N)cc1Br,Potency,[8],inactive
same,Potency,[2],inactive
same,Potency,[6],inactive
same,outcome,[3],inactive
O=c1[nH]sc2ccccc12,Potency,[8],inactive
same,activation,[5],-3.87%
same,Potency,[7],inactive
same,Potency,[4],27.3 µM (active)
CCCCCCCCCC[N+](C)(C)Cc1ccccc1,Potency,[8],1.12 µM (active)
same,activation,[9],-12.2%
same,Potency,[6],inactive
same,Potency,[7],inactive
CC(C)(C)c1cc(C(C)(C)C)c(O)c(C(C)(C)C)c1,Potency,[8],inactive
same,activation,[5],22.2%
same,Potency,[6],inactive
same,Potency,[7],inactive
CCCCCCCCCCCCCC(=O)OC,Potency,[8],inactive
same,activation,[9],9.07%
same,activation,[5],-4.01%
same,Potency,[6],inactive
same,Potency,[7],inactive
C=CCOC(=O)CC(C)C,Potency,[8],inactive
same,Potency,[2],inactive
same,Potency,[6],inactive
same,outcome,[3],inactive
CC/C=C/CCCCCCCCCCOC(C)=O,Potency,[8],inactive
same,activation,[5],2.34%
same,Potency,[6],inactive
same,outcome,[3],inactive
same,Potency,[7],inactive
same,Potency,[4],inactive
O=C(O)CN(CCO)CCN(CC(=O)O)CC(=O)O,Potency,[8],inactive
same,activation,[9],3.88%
same,outcome,[10],inactive
same,activation,[5],-10.4%
same,Potency,[6],inactive
same,outcome,[3],inactive
same,Potency,[7],inactive
same,Potency,[4],inactive
c1ccc2cc3ccccc3cc2c1,Potency,[8],inactive
same,Potency,[2],inactive
same,activation,[5],13.3%
same,Potency,[6],inactive
same,Potency,[7],inactive
same,Potency,[4],inactive
O=C(O)CN(CCCN(CC(=O)O)CC(=O)O)CC(=O)O,Potency,[8],8.91 µM (active)
same,activation,[9],-11.6%
FC(F)(F)c1ccc(Cl)c(Cl)c1,Potency,[8],inactive
same,activation,[9],6.47%
same,activation,[5],-1.21%
same,Potency,[6],inactive
same,Potency,[7],inactive
Nc1ccc(N)c2c1C(=O)c1c(N)ccc(N)c1C2=O,Potency,[8],inactive
same,activation,[9],5.62%
same,Potency,[2],inactive
same,activation,[5],0.353%
same,Potency,[6],inactive
same,outcome,[3],inactive
same,Potency,[7],inactive
same,Potency,[4],27.3 µM (active)
CCCCOC(=O)[C@@H](C)Oc1ccc(Oc2ccc(C(F)(F)F)cn2)cc1,Potency,[8],inactive
same,activation,[5],-9.59%
same,Potency,[6],inactive
same,outcome,[3],inactive
same,Potency,[7],inactive
same,Potency,[4],inactive
c1ccc(B(c2ccccc2)c2ccccc2)cc1,Potency,[8],inactive
same,activation,[5],-5.17%
same,Potency,[6],inactive
same,outcome,[3],inactive
same,Potency,[7],inactive
O=S(c1ccc(Cl)cc1)c1cc(Cl)c(Cl)cc1Cl (stereo not given),Potency,[8],inactive
same,activation,[9],-11.5%
same,Potency,[2],inactive
same,activation,[5],1.68%
same,Potency,[4],54.5 µM (active)
CC1(C)[C@@H]([C@@H](Br)C(Br)(Br)Br)[C@H]1C(=O)O[C@H](C#N)c1cccc(Oc2ccccc2)c1,Potency,[8],inactive
same,activation,[9],-17.3%
same,activation,[5],-6.04%
same,Potency,[6],inactive
same,Potency,[4],21.7 µM (active)
COC(=O)C1CCC(C(=O)OC)CC1 (stereo not given),Potency,[8],inactive
same,Potency,[2],inactive
same,Potency,[7],inactive
CN=C(N)NCC1CCOC1 (stereo not given),Potency,[8],inactive
same,activation,[9],2.67%
same,Potency,[2],inactive
same,activation,[5],-0.0864% and -2.61%
same,Potency,[6],inactive
same,outcome,[3],inactive
same,Potency,[7],inactive
same,Potency,[4],21.7 µM (active)
